PubChem BioAssay (NCI)
The panel holds about 79,000 compounds, 15% with a hit somewhere; the sample as a whole holds those more often. Calls of active or inactive are those of the source. No stated cut-off is given here; in the data, active means growth inhibition above about 70%; inactive means the rest. Where a SMILES comes first, the peptide text is derived from it. [ ]: non-standard residue; d: D form. The star is where a group is joined. ξ: configuration not given here. ξF = NC(Cc1ccccc1)C(=O)O; Cbz = O=C(OCc1ccccc1)*

How the values were obtained:
[1] = NCI Yeast Anticancer Drug Screen. Data for the rad50 strain (AID 155);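 further: 0% = growth of vehicle-only cultures of the same strain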; details: S. cerevisiae rad50 strain growth inhibition; at 50.0 µM; stronger effect = higher value
Method in brief: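 DNA repair mutant yeast, compound exposure, growth read-out; inhibition is taken relative to vehicle.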

[2] = NCI Yeast Anticancer Drug Screen. Data for the mec2-1 strain (AID 157); details: S. cerevisiae mec2-1 strain, at 50.0 µM, stronger effect = higher value
Method in brief: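 Each compound was tested on mec2-1 yeast, a strain altered in DNA damage repair or cell cycle control. Growth inhibition is reported relative to vehicle.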

[3] = NCI Yeast Anticancer Drug Screen. Data for the sgs1 mgt1 strain (AID 161);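 further: 0% = growth of cultures given vehicle only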; details: S. cerevisiae sgs1 mgt1 strain, at 50.0 µM, stronger effect = higher value
Method in brief: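 Inhibition of yeast growth, normalised to vehicle-treated controls, is reported for a strain bearing genetic alterations in DNA damage repair.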

[4] = NCI Yeast Anticancer Drug Screen. Data for the cln2 rad14 strain (AID 165);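 further: 0% = growth equal to vehicle treated cultures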; details: S. cerevisiae cln2 rad14 strain, at 50.0 µM, stronger effect = higher value
Method in brief: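 Test compounds were added to cln2 rad14 yeast cultures; inhibition of growth was then determined by comparison with vehicle treatment.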

[5] = NCI Yeast Anticancer Drug Screen. Data for the bub3 strain (AID 167); details: S. cerevisiae bub3 mutant strain, at 50.0 µM, stronger effect = higher value
Method in brief: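 In this screen, a yeast mutant lacking normal mitotic checkpoint function is challenged with compound. Relative growth versus vehicle gives the inhibition value.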

[6] = NCI Yeast Anticancer Drug Screen. Data for the mlh1 rad18 strain (AID 175); details: S. cerevisiae mlh1 rad18 strain growth inhibition; at 50.0 µM; stronger effect = higher value
Method in brief: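 Inhibition values reflect reduced growth of mutant yeast versus vehicle-treated controls following compound exposure; the mutations affect DNA damage repair.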

Measured: growth inhibition

O=C(O)CCNCC(=O)O
inactive: [1] -28.1% | [2] -32.6% | [3] -21.9% | [4] 3.2% | [5] -21.7% | [6] -23.6%

CCn1c(C)[n+](CC)c2ccc(C(C)=O)cc21
inactive: [1] -0.35% | [2] -19.7% | [3] -3.95% | [4] 8.95% | [5] 2.55% | [6] -8.75%

CCOC(=O)CNC(=O)C(Cc1ccccc1)NC(=O)OCc1ccccc1 (configuration not stated) (Cbz-[ξF]-Gly-OEt)
inactive: [1] -16.2% | [2] -19.1% | [3] 4.55% | [4] -4.75% | [5] -3.6% | [6] -9%

COc1ccc2c(ccc[n+]2CC(=O)c2ccc(SC)cc2)c1
inactive: [1] 1.9% | [2] 12.3% | [3] 20.1% | [4] 21.4% | [5] 19.6% | [6] 0.75%

CCOC(=O)NC(C)(C)CC(C)(C)C
inactive: [1] -0.6% | [2] -17.6% | [3] -4.7% | [4] 11.9% | [5] -18.6% | [6] 17.4%

NNC(=O)C1CC1
inactive: [1] 0.5% | [2] -25.9% | [3] -5.65% | [4] 2.8% | [5] -14.1% | [6] -4.55%

O=C(Nc1ccccc1)Nc1ccccc1C(=O)O
inactive: [1] -5.8% | [2] -22% | [3] -16.4% | [4] -54.6% | [5] -16.2% | [6] -31.3%

S=C(NCN1CCCCC1)NCN1CCCCC1
inactive: [1] 9.55% | [2] 9.1% | [3] 4.95% | [4] -50.1% | [5] 23.8% | [6] 33.5%

CCOC(=O)C1CC1Cc1ccccc1 (configuration not stated)
inactive: [1] -18.1% | [2] -9.95% | [3] -2.2% | [4] -7.2% | [5] 6.05% | [6] -2.95%

COc1ccc(Cc2ccc(CO)cc2)cc1
inactive: [1] 4.6% | [2] -18.9% | [3] -31.9% | [4] -20% | [5] -7.7% | [6] -14.2%

O=C(O)c1ccc(O)cn1
inactive: [1] -4.8% | [2] -7.05% | [3] 2.55% | [4] 6.7% | [5] 3.3% | [6] 2.55%

CCOC(=O)c1cc(-c2ccccc2)c(-c2ccccc2)c(-c2ccccc2)c1-c1ccccc1
inactive: [1] 28.4% | [2] 9.15% | [3] 19.6% | [4] 18.3% | [5] 2.75% | [6] 14.6%

N#C/C=C(\N)C(C#N)C#N
inactive: [1] -4.85% | [2] -25.9% | [3] -3.15% | [4] 6.75% | [5] -3.6% | [6] 4.8%

Cc1ccsc1S(N)(=O)=O
inactive: [1] -21.1% | [2] -23.1% | [3] -10.6% | [4] -12.2% | [5] 11.4% | [6] -6.75%

CN(C)c1ccc(N=Nc2cccc3ncccc23)cc1
inactive: [1] 2.1% | [2] 26.6% | [3] 67.5% | [4] 31.1% | [5] 65.5% | [6] 66%

COC(=O)c1noc2c1CSC1=C2CS(=O)(=O)c2ccccc21
inactive: [1] 16.4% | [2] 22% | [3] 30.4% | [4] 14.8% | [5] 17.2% | [6] 26.6%

CCOc1ccc(/C=C2\N=C(c3cccc(Cl)c3)OC2=O)cc1
inactive: [1] 12.2% | [2] 15.3% | [3] 22.1% | [4] 19.6% | [5] 17.2% | [6] 13.7%

COc1ccc(OC(C)C(=O)O)c2c1CCCC2=O (configuration not stated)
inactive: [1] 21.6% | [2] 6.3% | [3] -17.1% | [4] 25.6% | [5] 5.15% | [6] 22.7%

COc1ccc(/C=C/C2=CC(=O)CC(/C=C/c3ccc(OC)c(OC)c3)C2)cc1OC (configuration not stated)
inactive: [1] 45% | [2] 46.5% | [3] 28.9% | [4] 49.6% | [5] 58.6% | [6] 43.9%

CC(C)(Oc1ccc(/C=C/C(=O)c2ccccc2)cc1)C(=O)Nc1c(Cl)cccc1Cl
inactive: [1] -6.6% | [2] -46.6% | [3] -3.15% | [4] -65.5% | [5] -13.1% | [6] -1.45%

O=C(OCc1ccccc1)c1ccc(NCc2cc(O)ccc2O)cc1
active: [1] 88.7% | [2] 90.7% | [3] 89.7% | [4] 89.6% | [5] 88% | [6] 92.2%

O=C(OC1CCCC1OC(=O)c1ccccc1)c1ccccc1 (configuration not stated)
inactive: [1] -11.5% | [2] 9.6% | [3] 1.6% | [4] -5.3% | [5] 12.2% | [6] 22.4%

C(=NC12CC3CC(CC(C3)C1)C2)C1CCCCC1
inactive: [1] -17.1% | [2] -24.8% | [3] 0.05% | [4] 3% | [5] 4.8% | [6] -2.5%

O=c1[nH]c(N2CCN(c3ccccc3)CC2)nc2cc3ccccc3cc12
inactive: [1] 2.55% | [2] -10.6% | [3] -13.6% | [4] -26.8% | [5] -5.15% | [6] -16.9%

CCCCCCCCCCCCCCCC(=O)Oc1ccc(/C(CC)=C(/CC)c2ccc(OC(=O)CCCCCCCCCCCCCCC)cc2)cc1
inactive: [1] 16.1% | [2] -8.1% | [3] 8.55% | [4] 1.85% | [5] 8.65% | [6] 4.25%

CC1CCC2C(C)C3C(CC4C5CC=C6CC(O)CCC6(C)C5CCC43COC(=O)c3ccccc3)N2C1 (configuration not stated)
inactive: [1] 44.4% | [2] 16.8% | [3] 55.8% | [4] 21.4% | [5] 5.95% | [6] 42.6%

Clc1ccccc1OCCNC1CC1
inactive: [1] 20.7% | [2] -0.1% | [3] -10.8% | [4] -45% | [5] 4.95% | [6] 1.7%

CNc1c2c(nc3ccccc13)CCCC2
inactive: [1] 1.95% | [2] -10.3% | [3] -10.1% | [4] -44.4% | [5] 15.1% | [6] -19.2%

CCO/C=C1/N=C(c2ccccc2Cl)OC1=O
inactive: [1] 10.2% | [2] 5.25% | [3] -1.05% | [4] -30.1% | [5] -17.1% | [6] 14.3%

CCCCCCCCCCCC(=O)O
inactive: [1] -0.85% | [2] 0.7% | [3] 25.6% | [4] -7.45% | [5] 10.1% | [6] 19.2%

C[n+]1ccc2c(Br)cccc2c1
inactive: [1] -1.8% | [2] -14.9% | [3] -6.45% | [4] -12.7% | [5] -1% | [6] 13.5%

C#CC[N+](C)(CC#C)CC#C
inactive: [1] 9.85% | [2] 7.8% | [3] 13% | [4] 11.9% | [5] 9.7% | [6] 9.2%

CC1C(c2ccccc2O)c2cc3c(cc2OC1N1CCCC1)OCO3 (configuration not stated)
inactive: [1] 45.9% | [2] 38.8% | [3] 58.5% | [4] 59.6% | [5] 47.4% | [6] 58.3%

CC1CC=CCC1C1OCCO1 (configuration not stated)
inactive: [1] 3.95% | [2] 1.6% | [3] 3.45% | [4] 10.2% | [5] 16.4% | [6] -2.7%

NC(=O)C(=O)NNC(=O)Nc1ccc(Cl)cc1
inactive: [1] 16.8% | [2] 12.3% | [3] 7.8% | [4] -13.3% | [5] 1.75% | [6] 20.8%

N#CCC(=O)c1ccc(N)cc1
inactive: [1] 16.1% | [2] -19.6% | [3] 2.2% | [4] 13.9% | [5] -11% | [6] 13.4%

CCCCCCCC(N)=O
inactive: [1] 15.7% | [2] -28.1% | [3] 8.4% | [4] 12.4% | [5] -11.6% | [6] -10.3%

Cc1cc(=O)[nH]c2cc(NN)ccc12
inactive: [1] 10.2% | [2] -3.85% | [3] 4.85% | [4] -4.35% | [5] -0.45% | [6] 8.55%

Cc1c(O)ccc2c1CCCC2
inactive: [1] 7.05% | [2] 5.75% | [3] -4.8% | [4] -34.2% | [5] 6.1% | [6] 4.65%

CCOC(=O)c1[nH]c2ccc(O)c3c2c1CCC3=O
inactive: [1] 30.6% | [2] -4.15% | [3] -3.6% | [4] 13.1% | [5] 6.4% | [6] 16.5%

CN(C)NC(=S)Nc1ccccc1
inactive: [1] -5.05% | [2] -0.65% | [3] -11.8% | [4] -36% | [5] -1.7% | [6] -6.15%

C=C(C)C(=O)O[C@@H]1C[C@@]2(C)O[C@@H]2C[C@H](O)/C(C)=C/[C@H]2OC(=O)C(=C)[C@@H]21
inactive: [1] -19.6% | [2] -33.1% | [3] -22.5% | [4] 0.35% | [5] -16.5% | [6] -43.1%
